Reference: PubChem BioAssay AID1347076 (National Center for Advancing Translational Sciences (NCATS), 2019)
Where “and” joins values, the source holds several entries; their conditions need not be identical. Equal entries are not always repeated. In all, about 400,000 compounds went through this assay and about 13,000 (3.2%) were called active. Inconclusive results (about 18%) are left out. Shown is part of a subset that was picked to be rich in actives. Values without a mark were called inactive. Calls follow the shape of the dose curve; as a rule, active = well fitted cell-killing curve with a large enough effect; inconclusive = small, poorly fitted or top-dose-only effect, or effect the other way; inactive = flat fitted curve, though single readings scatter.

Test: qHTS assay for MDR1-selective chemotherapeutics: Primary screen using the drug-selected MDR subline cells KB-V1; also: nearly all actives have a fitted effect of over 60% in size
Details: KB-V1 MDR cells viability, CellTiter-Glo, 72 h; series mostly up to 46.1 µM; activity change, negative = cytotoxicity: at the top concentration
Procedure, shortened: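 Compound-treated KB-V1 multidrug-resistant cells, 72 h, 37 degrees C; viability by CellTiter-Glo. Fitted qHTS curves give the values.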
% is scaled to controls: 0 for no effect and ±100 for the full control effect; potency is read from the fitted curve at half-maximal effect.

Row | Compound | activity change, negative = cytotoxicity [%] | Potency
1 | CC1=C(C(=O)N2CCOCC2)CC(CC(=O)NCCN2CCOCC2)C(=O)N1CCC1=CCCCC1 (centres undefined) | 63.2 | –
2 | Cc1ccccc1NC(=O)Cn1c(=O)n(CC2CCC(C(=O)NCCc3ccccc3)CC2)c(=O)c2ccccc21 (centres undefined) | -5.31 | –
3 | CC(C)C[C@H]1CNC(=O)C(=O)N1C[C@H]1CCCN1C[C@H](Cc1ccc(O)cc1)N1C[C@H](CC(C)C)N(CC2CCCCCC2)C(=O)C1=O | 2.62 | –
4 | CCCOc1ccc(F)cc1-c1cc(C(=O)Nc2ccc(F)cc2)[nH]n1 | -21.7 | –
5 | NS(=O)(=O)c1ccc(CNC(=O)c2cc(S(=O)(=O)N3CCOCC3)ccc2N2CCCC2)cc1 | 8 | –
6 | CCC(=O)N1CCC(C)(C(=O)Nc2cc(OC)c(OC)c(OC)c2)C1 (centres undefined) | 5.6 | –
7 | Cc1ccc2[nH]c(=O)c(COC(=O)c3ccccn3)cc2c1 | – | 16.4 µM (active)
8 | Cc1ccc(NC(=O)CSc2cccc3cccnc23)c(C)c1 | -30.1 | –
9 | C[C@H]1COc2cc(N3CCSCC3)ccc2S(=O)(=O)N1 | 3.82 | –
10 | COC(=O)N/N=C/c1cn(CCCOc2ccc(C)cc2)c2ccccc12 | – | 18.4 µM (active)
11 | C#C[C@]1(O)CC[C@H]2[C@@H]3CCC4=CC(=O)CC[C@@H]4[C@H]3CC[C@@]21CC | – | 13 µM (active) and 7.31 µM (active)
12 | Oc1c(C(c2ccc(F)cc2)N2CCN(Cc3ccccc3)CC2)sc2nc(-c3ccco3)nn12 (centres undefined) | -1.49 | –
13 | COc1ccc(-c2nc3c4ccccc4n(CC(=O)Nc4ccc(C(C)=O)cc4)c(=O)n3n2)cc1 | 17.9 | –
14 | Cc1ccc(S(=O)(=O)N2CCN(c3ncnc4ccccc34)CC2)cc1 | 0 | –
15 | COC(=O)[C@@]12C[C@@H](CC(=O)NCCCCc3ccccc3)C(=O)N(Cc3ccccc3)C1=CCC(C)(C)C2 | – | 23.1 µM (active)
16 | O=C(Nc1cnn(Cc2ccc(Cl)cc2)c1)C1CCCC1 | – | 20.6 µM (active)
17 | Cc1cccc(C)c1NC(=O)CN1CCN(c2ccc(F)cc2)CC1 | 0 | –
18 | CCN(CC(=O)Nc1ccc(OC)cc1)C(=O)c1ccc(=O)n(Cc2ccccc2)n1 | – | 18.4 µM (active)
19 | CN1CCN(CCCCOc2cccc3ccccc23)CC1 | -7.19 | –
20 | CCc1cccc(NC(=O)Cn2nc(CC)n3c(cc4cc(C)ccc43)c2=O)c1 | -19.3 | –
21 | CN1OC[C@@H]2CN(C(=O)C(C)(C)C)[C@H](c3ccc(-n4ccnc4)cc3)C[C@@H]21 | 0 | –
22 | COC(=O)C[C@@H]1C=C[C@@H](NC(=O)c2ccc3c(c2)OCO3)[C@@H](CO)O1 | 2.17 | –

Row | Compound | activity change, negative = cytotoxicity [%] | Potency
23 | CCOc1ccc(CNC(=O)c2ccc3nc(CC)c(CC)nc3c2)cc1OC | 7.1 | –
24 | CCc1nn(CC(=O)Nc2cccc(C)c2C)c(=O)c2cc3sccc3n12 | 2.25 | –
25 | Cc1nc2ccccn2c(=O)c1NC(=O)c1ccc(Br)o1 | 8.75 | –
26 | COc1ccc(N(Cc2ccccc2)S(=O)(=O)c2cccc(C(=O)O)c2)cc1 | -6.55 | –
27 | COc1ccc(-c2cc(NC=O)c3ncc(-c4ccccc4)n3c2)cc1OC | – | 18.4 µM (active)
28 | CCOC(=O)C1(S(=O)(=O)c2ccc(Cl)cc2)CCN(Cc2ccccc2)CC1 | – | 20.6 µM (active)
29 | CCc1cc2c(NC3CCCC3)ncnc2s1 | 2.62 | –
30 | Cn1c(=O)c2c(nc(NCCc3ccccc3)n2Cc2ccccc2Br)n(C)c1=O | 8.3 | –
31 | C[C@@H]1CN([C@@H](C)CO)S(=O)(=O)c2ccc(C#Cc3cccc(F)c3)cc2O[C@H]1CN(C)S(=O)(=O)c1cn(C)cn1 | 9.43 | –
32 | O=C(CSc1ncc(-c2ccccc2)[nH]1)Nc1ccc(F)cc1F | -13.2 | –
33 | CCN(CC)C(=O)CSc1nnc(CNc2ccc(F)cc2)n1Cc1ccco1 | -7.12 | –
34 | O=C(Nc1ccc(S(=O)(=O)Nc2ncccn2)cc1)c1cncc(Br)c1 | 0 | –
35 | O=c1oc2ccccc2cc1-c1cn(-c2ccccc2)c(=S)[nH]1 | – | 5.8 µM (active)
36 | CN(C)c1ccc(/C=c2\[nH]c(=O)/c(=C/c3ccc(N(C)C)cc3)[nH]c2=O)cc1 | 7.38 | –
37 | CN(CC(=O)O)S(=O)(=O)c1ccc2oc3ccccc3c2c1 | 10.8 | –
38 | C=C1C=C(C(F)F)n2ncc(C(=O)NCCc3ccccc3OC)c2N1 | 0 | –
39 | O=C(N/N=C/c1cccc(Br)c1)c1ccc(N2CCCC2=O)cc1 | – | 16.4 µM (active)
40 | CCCC(NCC(=O)Nc1ccccc1C(=O)NC1CC1)c1ccccc1 (centres undefined) | 0.208 | –
41 | O=C(NCc1cccs1)C1CCN(S(=O)(=O)c2ccc3c(c2)OCCO3)CC1 | 10.7 | –
42 | COc1cccc(C(O)c2ncc(-c3ccc4ccccc4c3)[nH]2)c1 (centres undefined) | -14.9 | –
43 | CC(C)(C)OC(=O)N(Cc1ccccc1)Cc1ccc(OCc2cccc(NC(=O)c3ccccc3)c2)cc1 | -2.42 | –
44 | COc1ccc(-c2nc(CCNC(=O)c3ccc(Br)o3)cs2)cc1 | 0 | –

Row | Compound | activity change, negative = cytotoxicity [%] | Potency
45 | CC(=NNC(N)=O)C1CC2CCC1CC2 (centres undefined) | -4.44 | –
46 | CCCCN(C=O)c1c(CC)nc2c(OCCC3CCCCC3)cccn12 | -22.3 | –
47 | Cc1ccc(S(=O)(=O)N2CCCCC2)cc1NC(=O)CCNC(=O)c1ccccc1Cl | -2.44 | –
48 | Cc1ccc(CC2CC(=O)N(c3nc(C)cc(C)n3)C2=O)cc1 (centres undefined) | -11.3 | –
49 | O=C1NC[C@H](Cc2ccc(O)cc2)N(C[C@H]2CCCN2C[C@H](Cc2ccccc2)N2C[C@H](Cc3ccccc3)N(CCc3ccccc3)C(=O)C2=O)C1=O | 10.8 | –
50 | CSc1ccc(CNC(=O)C2(C)CCCN2C)cc1 (centres undefined) | -2.64 | –
51 | CC1(C(=O)NS(=O)(=O)c2cccc(F)c2)CCN1C(=O)c1cccc2ccccc12 (centres undefined) | 5.37 | –
52 | COc1cc(C(=O)NCc2nnc(SCC(=O)c3ccc(Cl)cc3)o2)cc(OC)c1OC | -4.15 | –
53 | COc1ccc(C(=O)NC2CC(C)(C)Cc3c2cnn3-c2ccccc2C)o1 (centres undefined) | – | 18.4 µM (active)
54 | Cc1cc(C)nc(NS(=O)(=O)c2ccc(NC(=O)c3cc(=O)c4ccc(C)c(C)c4o3)cc2)n1 | 10.1 | –
55 | COc1ccc(CN(C)C(=O)CC(c2ccccc2)c2ccccc2)cc1 | -6.46 | –
56 | CCCOc1ccccc1C1CC(=O)Nc2cc3c(cc21)OCO3 (centres undefined) | – | 4.61 µM (active)
57 | O=C(c1cnn(-c2ccc(Cl)cc2)c1)c1ccccc1O | -26.8 | –
58 | CCNC(=O)C1(C)CCCN(C(=O)c2ccc3ccccc3n2)C1 (centres undefined) | 5.07 | –
59 | Cc1cc(Cl)ccc1NC(=O)Cc1ccc(NC(=O)N2CCCCc3ccccc32)cc1 | 5.96 | –
60 | O=C(CNC(=O)c1ccccc1)Oc1ccc([N+](=O)[O-])cc1 | 18.4 | –
61 | O=C(CSc1nnc(-c2ccco2)n1Cc1ccccc1)NC(=O)NCc1ccco1 | – | 20.6 µM (active)
62 | CN1CCN(C(=O)CCc2nc(-c3ccc(Cl)cc3)no2)CC1 | -19 | –
63 | CCN1CCN(CCNC(=O)c2ccc3c(c2)NC(=O)/C(=C\c2cccc(Cl)c2)S3)CC1 | 16.5 | –
64 | Fc1ccc(-c2nn(-c3ccccc3Cl)c3c2cnc2ccccc23)cc1 | -20.6 | –
